Measurements: the supplement of paper PMC3616981

Compound: CC(C)c1cccc(C(C)C)c1N1C(=O)c2ccc(O)cc2C1=O
Assay: reporter fold induction vs vehicle; higher = higher reporter activity
Protocol: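 Attagene multiplexed transcription-factor reporter assay (48 cis response elements and 25 trans nuclear-receptor constructs) treated with 5HPP-33 at 8 concentrations (0.091–200 µM). The response is fold induction of reporter activity relative to vehicle control. Cell line and time not stated in the paper; tested in ToxCast Phase II for this study.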

ISRE_CIS
reporter fold induction (0.091 µM): 1.23 | reporter fold induction (0.274 µM): 0.874 | reporter fold induction (0.823 µM): 1.04 | reporter fold induction (2.469 µM): 0.962 | reporter fold induction (7.407 µM): 0.9 | reporter fold induction (22.22 µM): 0.883 | reporter fold induction (66.67 µM): 0.605 | reporter fold induction (200 µM): 0.362

PPRE_CIS
reporter fold induction (0.091 µM): 1.02 | reporter fold induction (0.274 µM): 0.905 | reporter fold induction (0.823 µM): 1.09 | reporter fold induction (2.469 µM): 0.944 | reporter fold induction (7.407 µM): 1.08 | reporter fold induction (22.22 µM): 1.21 | reporter fold induction (66.67 µM): 2.59 | reporter fold induction (200 µM): 1.68

Xbp1_CIS
reporter fold induction (0.091 µM): 1.06 | reporter fold induction (0.274 µM): 0.98 | reporter fold induction (0.823 µM): 0.93 | reporter fold induction (2.469 µM): 0.937 | reporter fold induction (7.407 µM): 1.21 | reporter fold induction (22.22 µM): 1.13 | reporter fold induction (66.67 µM): 1.74 | reporter fold induction (200 µM): 4.47

THRa1_TRANS
reporter fold induction (0.091 µM): 1.06 | reporter fold induction (0.274 µM): 1.01 | reporter fold induction (0.823 µM): 1.07 | reporter fold induction (2.469 µM): 1.3 | reporter fold induction (7.407 µM): 0.83 | reporter fold induction (22.22 µM): 0.993 | reporter fold induction (66.67 µM): 1.35 | reporter fold induction (200 µM): 0.658

VDRE_CIS
reporter fold induction (0.091 µM): 1.07 | reporter fold induction (0.274 µM): 1.09 | reporter fold induction (0.823 µM): 0.969 | reporter fold induction (2.469 µM): 0.979 | reporter fold induction (7.407 µM): 1.62 | reporter fold induction (22.22 µM): 1.76 | reporter fold induction (66.67 µM): 2.18 | reporter fold induction (200 µM): 3.25
